Experimental data: the supplement of paper PMC4466236
The full ranking holds about 33,000 sequences; the median of “E-score (dimensionless, -0.5 to 0.5)” is about -0.058, and the highest 2% start at about 0.35. What follows is part of a selection rich in the highest values, with near analogues and random picks from the rest.

These sequences were tested on MvaT (assay: PBM 8-mer E-score (mean of HK and ME arrays) (E-score (dimensionless, -0.5 to 0.5)); higher = stronger relative binding preference).
Protocol: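 Protein binding microarray: GST-tagged full-length MvaT (P. aeruginosa PAO1) bound to two universal double-stranded 60-mer arrays (ME and HK), each with a constant 25-mer primer and a variable 35-mer region covering all 8-mers. The 8-mer E-score (rank-based, range -0.5 to 0.5, >0.45 = specific binding) is the mean of the two arrays.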

Sequence | PBM 8-mer E-score
ATATAACG | 0.406
ACATATGG | 0.145
AATTAGTA | 0.384
GAAGATGA | -0.128
GTGAACCA | -0.139
TCAAATAA | 0.28
CATAAATA | 0.358
CTTTTTAA | 0.213
ACTGTAAC | 0.246
AATTGTTA | 0.377
AATTTGGC | 0.161
TATTCGGA | -0.000615
GATATTAA | 0.438
GATATTAC | 0.293
CAAATTAG | 0.18
AGGTGACT | -0.173
CTCATATC | -0.0618
CATTTTTA | 0.242
ACTTTAAT | 0.414
CTAAAAAG | 0.00374
TACTATAA | 0.387
ATACTCAT | 0.175
CCCTGATC | -0.224
ACACAAAT | 0.237
GAGATCGC | -0.123

Sequence | PBM 8-mer E-score
TTAATAAA | 0.432
ACACGACG | -0.192
GAATCAAA | 0.13
ATTGCGCA | 0.111
ATAAATCG | 0.255
ATTTAATA | 0.411
CTGTTTCA | -0.122
GGACTTTA | -0.06
AACAATAG | 0.294
CAAACCTA | 0.0792
CACTTATA | 0.326
AAAGTAAT | 0.373
CAGGCTCG | -0.325
CTATATCC | 0.123
GTTAAATA | 0.396
AATTAAAA | 0.373
CTAATTTC | 0.0429
ACATATTG | 0.281
AAGTTCCA | 0.2
ATGTTAAC | 0.363
CTCATATA | 0.324
CCATTAAA | 0.329
TAATTCTA | 0.278
GATTTGTA | 0.205
GGAGCCAC | -0.325

Sequence | PBM 8-mer E-score
AGATATTG | 0.191
GAATAAGC | 0.194
ACGATATA | 0.328
CGGCTGCC | -0.286
CTTTAAAG | 0.25
AGTTAACT | 0.377
CGAGCTTC | -0.313
GTTATTGA | 0.311
CTTCTTTC | 0.015
AAAGTATT | 0.27
CAGCGAGC | -0.199
GTCTTCGA | -0.0711
ATATAAAG | 0.382
AATCTCGG | 0.0949
GAATATGC | 0.119
AACCACTC | 0.00691
AAATCCCC | -0.192
ATGCGTCC | -0.205
ATAACTGG | 0.213
TTATAAAA | 0.399
CCGAAACA | 0.00391
CACAACCG | -0.028
CGCGTGAG | -0.167
ATAACTAA | 0.32
ACTTATAA | 0.419

Sequence | PBM 8-mer E-score
GTGTGGGA | 0.0582
CGATACGC | -0.172
ATTTACTC | 0.0973
GTGTTAAC | 0.219
ACTTAATA | 0.4
ATTACTTC | 0.348
AAGTGACT | 0.00519
CACAAATA | 0.338
GTAAATTA | 0.391
AGTTTTAA | 0.259
GCATCAGC | -0.135
ATGTGGGA | 0.0305
TGGCAACA | -0.122
CTTCAACA | 0.0315
CATATCTA | 0.122
GATAAAGA | 0.271
AAATTACC | 0.212
ACTAAAAA | 0.193
TATATACA | 0.456
ATATAGAA | 0.366
TCCCACAA | 0.0216
AGTTTAAT | 0.379
ACGTATAC | 0.136
GATTAACA | 0.278
GAAATGAA | 0.17

Sequence | PBM 8-mer E-score
TATGGACA | 0.0866
CGAATATC | 0.0677
CTAGTATC | -0.0351
GCCGTCAC | -0.163
AAGTTTAG | 0.288
AACAAAAT | 0.35
AATTTAGA | 0.183
TCTATAAA | 0.103
GAAAGCGA | 0.0347
ATCCCGCC | -0.0462
ACACGTGT | -0.0859
TACTTAAA | 0.302
ACATTTAA | 0.388
GTCATATA | 0.282
GCCACGCA | -0.169
CATATACC | 0.166
AACCATCA | -0.0905
AGACCATA | 0.00218
ACTTTTTA | 0.309
ATTAAAGG | 0.156
CACTTAGC | -0.0629
ATCATCGG | -0.0977
ATAATACC | 0.333
AAACTATA | 0.334
AATAATCT | 0.314

Sequence | PBM 8-mer E-score
CCCATCGG | -0.267
CGTAAATA | 0.236
GCGTGTAC | -0.107
AATTATCA | 0.325
ATAATAAT | 0.463
CCCGGCGA | -0.269
CTCCTAAA | -0.112
AGAAAGAC | 0.00959
ACTAACTG | 0.191
ACTCATCA | 0.0732
TATAAATA | 0.426
TAGTAACA | 0.274
GTAATAAA | 0.333
TTGTTAAA | 0.346
CAATATTA | 0.373
AATCTCGA | 0.179
GTCGATCA | -0.174
GTTTTATA | 0.243
CCTTTATA | 0.193
CACAGACG | -0.11
ATGTTAAT | 0.39
CAATTATG | 0.329
CATCTCCG | -0.186
AACATGTA | 0.347
AGCGTCAT | -0.205

Sequence | PBM 8-mer E-score
ACGACTAG | -0.185
ATTTAAGC | 0.309
CATATTTA | 0.371
ACAGCAAG | -0.0242
CGTCTCAA | -0.0154
CGAAATTC | 0.192
GTTTAACA | 0.281
GAATATGA | 0.19
AAAAATTG | 0.117
GGCGTGTA | -0.134
CTCATTTA | 0.172
CTACTATA | 0.292
AAGTTATA | 0.442
GGACACGA | -0.163
ACTTTTAT | 0.363
AACTGTGG | -0.0417
AATGTTAC | 0.186
ATAACCTA | 0.182
GAAGTTAA | 0.317
AGGCACCT | -0.217
AGCTGAGC | -0.262
TATTTCCA | 0.312
